Screening results: PubChem, National Center for Advancing Translational Sciences (NCATS)
gsp antag = gsp mutant antagonism. gsp-mutant cells, cAMP HTRF, 30 min. Potency, µM (highest dose often 76.9 µM), for the others: top-dose activity change, negative = inhibition, most hits filed as inhibitors. hit rate 0.4% among 340,000. AID 624288; calls by dose curve; cell line not stated here;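 also: intracellular cAMP measured with PDE inhibitor Ro 20-1724 present during compound exposure; potency is read from the fitted curve at half-maximal effect; % is scaled to controls: 0 for no effect and ±100 for the full control effect; nearly all actives have a fitted effect of over 65% in size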
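Cells, 2000/well, grown 16–24 h in DMEM 10% FBS with 0.5 mg/ml G418, then compounds plus […] (300 uM addition stock), 30 min at 37C. cAMP read by HTRF (cAMP-d2 and anti-cAMP antibody-K in lysis buffer) after 30 min RT.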
gsp ag = activates gsp, the McCune-Albright syndrome mutation | gsp mutant cells, cAMP HTRF, 30 min | Potency, µM (top dose mostly 76.9 µM), inactives show at the top dose activation (cAMP increase), usual class: activators | hit rate 0.13% among 340,000 | AID 624287; active = well fitted activation curve with a large enough effect; inconclusive = small, poorly fitted or top-dose-only effect, or another doubt; inactive = no such curve, though single readings can be large or run the other way; cell line not stated here;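 also: phosphodiesterase inhibitor Ro 20-1724 added with compounds to block cAMP breakdown; potency is read from the fitted curve at half-maximal effect; nearly all actives have a fitted effect of over 60% in size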
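Cells in DMEM/10% FBS with G418 were pretreated with compounds in DMSO plus […] (300 uM stock) for 30 min at 37C. cAMP was measured by HTRF (cAMP-d2 plus anti-cAMP antibody-K) after 30 min at room temperature.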
RXFP1 ag = RXFP1 (human) receptor agonism; Potency, µM (series often up to 57.5 µM), for the others: top-dose activation, hits mostly activators; AID 2676; HEK293T-RXFP1 cAMP TR-FRET, 30 min; response scale: percent of porcine relaxin response, buffer zero; Q9HBX9; hit rate 0.3% among 370,000; active = well fitted activation curve with a large enough effect; inconclusive = small, poorly fitted or top-dose-only effect; also: potency is read from the fitted curve at half-maximal effect; % is scaled to controls: 0 for no effect and ±100 for the full control effect; nearly all actives have a fitted effect of over 60% in size
Target sequence (Q9HBX9 whole entry, looked up): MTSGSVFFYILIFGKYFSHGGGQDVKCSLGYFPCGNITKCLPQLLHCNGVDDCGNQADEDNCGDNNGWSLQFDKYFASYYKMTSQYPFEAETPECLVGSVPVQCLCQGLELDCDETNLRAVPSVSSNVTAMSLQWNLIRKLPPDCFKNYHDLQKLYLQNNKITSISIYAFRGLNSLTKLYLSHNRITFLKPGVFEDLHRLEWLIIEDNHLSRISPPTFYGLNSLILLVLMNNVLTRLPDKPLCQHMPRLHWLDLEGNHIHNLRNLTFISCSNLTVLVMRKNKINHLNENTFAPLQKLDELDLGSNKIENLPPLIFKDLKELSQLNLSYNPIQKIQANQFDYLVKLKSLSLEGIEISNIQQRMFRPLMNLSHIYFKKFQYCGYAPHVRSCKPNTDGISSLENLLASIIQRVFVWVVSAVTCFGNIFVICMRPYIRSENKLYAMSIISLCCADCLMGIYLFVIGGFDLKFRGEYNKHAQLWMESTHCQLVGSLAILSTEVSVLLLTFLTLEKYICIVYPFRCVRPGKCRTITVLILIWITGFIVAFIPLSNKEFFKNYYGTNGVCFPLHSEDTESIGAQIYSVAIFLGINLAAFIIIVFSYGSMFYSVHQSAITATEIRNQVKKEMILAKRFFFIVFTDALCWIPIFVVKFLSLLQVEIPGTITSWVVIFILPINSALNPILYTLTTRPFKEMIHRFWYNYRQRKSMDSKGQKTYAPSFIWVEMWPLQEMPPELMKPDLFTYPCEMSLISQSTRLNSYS
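Agonist response is measured as cAMP accumulation in an RXFP1-transfected HEK293T line under PDE4 inhibition. Values are scaled between buffer-only and 29 nM porcine relaxin, and EC50s come from standard Hill equation fits.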
Akt phos inh = Akt phosphorylation inhibition | activity change, % for hits at 50 µM | hit rate 0.32% among 360,000 | AID 651550 | Neuro2A IGF-stimulated pAkt S473 HTRF, 20 min; active compounds read low; in the data active = activity change below about -80%; inconclusive = mostly about -51% to -80%; also: % is scaled to controls: 0 for no effect and ±100 for the full control effect
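Neuro2A cells in DMEM with 0.5% FBS, overnight at 37 deg C, given compound at single 50 µM final, then IGF (6 nM final) for 20 min at 37 deg C. Lysed; phospho-Akt Ser473 by HTRF after 24 h, 665/615 ratio.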
RXFP1 antagonist = RXFP1 (human) relaxin receptor antagonism; Q9HBX9; HEK293-RXFP1, relaxin-stimulated cAMP HTRF, 30 min; active compounds read low; activity change, negative = inhibition, % at 57.5 µM; hit rate 0.59% among 350,000; AID 1259400;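 active = activity change of -60% or lower, but not beyond a set lower limit; inconclusive = change between -60% and -40%, or beyond the set limit; inactive = change above -40%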; also: % is scaled to controls: 0 for no effect and ±100 for the full control effect
Numbers without * were called inactive; i = inactive; ? = inconclusive; . = no result given; ! = a repeat was not active; [ ] = another dose, or the depositor's remark. The list is not random: actives were taken first. Their share in the collection is about 1.2%.

SMILES	gsp antag	gsp ag	RXFP1 ag	Akt phos inh	RXFP1 antagonist
COc1ccc(S(=O)(=O)N2CCCCCC2)cc1C(=O)N(C)CC(=O)Nc1ccc(F)cc1	4%	0%[15.4 µM]	-1%	i	2
CCCc1ccc2oc(C(=O)NCCc3nc(C(=O)OCC)cs3)c(C)c2c1	?	18%[15.4 µM]	0%	i	-79*
CCN(CC)CCNC(=O)c1c(C)n(-c2ccccc2)c2cc(Br)c(OC)cc12	15%	25%	-2%	i	-78*
CCOC(=O)CC(=O)CSc1nc(N)c(C#N)c(-c2ccc(Cl)cc2)c1C#N	-12%	-39%	4%	i	2
COc1ccc(Nc2c3c(nc4ccc(NC(=O)c5cc(Cl)ccc5OC)cc24)CCCC3)cc1OC	.	.	-1%	.	.
CC(c1ccccc1)N1CCC(CNC(=S)Nc2cccc(Cl)c2)C1 (centres undefined)	7%	28µM*	-1%	i	?
Cc1[nH]c(=S)c(C#N)c(C)c1CC(=O)c1ccc(Br)cc1	-14%	-48%	7%	i	-70*
COCCCNC(=O)CSc1nc2cc3c(cc2c(=O)n1CCCCCC(=O)NCc1ccc2c(c1)OCO2)OCO3	.	.	2%	.	-3
COc1cccc(C(=O)Nc2nc(-c3nnn(-c4cccc(Cl)c4C)c3C)ns2)c1	.	.	3%	.	.
N#Cc1c(N)nc2c(c1-c1cccc(O)c1)CCCCCC2	2%	?	1%	i	-9
O=C(CCS(=O)(=O)c1ccccc1)N(CCCN1CCOCC1)c1nc2c(F)cccc2s1	1%	-5%	1%	i	-74*
CCOC(=O)c1oc2ccc(S(=O)(=O)n3nc(-c4ccccc4)cc3N)cc2c1C	7.9µM*	-34%	0%	i	.
O=[N+]([O-])c1cccc(/C=N/Nc2nccnc2Cl)c1	6%	31%	5%	-83%*	-14
O=C(NNc1c2ccccc2nc2ccccc12)c1ccc(O)cc1	35µM*	-30%	0%	i	-8
Cn1c(=O)c2sccc2n2c(CCCC(=O)NC3CCCCC3)nnc12	.	.	?	.	15
O=C1/C(=C/c2cccnc2)SC(=S)N1Cc1ccco1	35µM*	-22%	.	i	?
COc1ccc(NC(=O)CSc2ccc3nnc(-c4ccccn4)n3n2)cc1OC	2%	?	0%	i	3
CCCn1c(=O)c2sccc2n2c(CCCC(=O)NCc3cccnc3)nnc12	22%	?	22%	i	-3
Cc1cc2c(c(=O)o1)C1O[C@](c3ccsc3)(Cc3ccccc31)O2	.	.	0%[11.5 µM]	.	.
O=C(Nc1ccc(Cl)c(Cl)c1)c1ccccc1	11µM*	.	0%	i	.
CC1=C(C(=O)Nc2ccc(C(=O)N3CCN(c4cccc(Cl)c4)CC3)cc2)SCCO1	?	30%	1%	i	4
O=C(NCc1ccccc1)c1nc(S(=O)(=O)Cc2ccccc2)ncc1Cl	-9%	5%	0%	.	-113*!
N#Cc1nc(/C=C/c2ccc(F)cc2)oc1N1CCCCC1	.	.	20%	.	.
COc1cccc(N(CC(=O)NC(C)c2ccccc2)S(C)(=O)=O)c1 (centres undefined)	-2%	-3%	-1%	-119%*	-3
CCOC(=O)Cn1c(=NC(=O)CN2C(=O)CCC2=O)sc2cc(S(N)(=O)=O)ccc21	7%	-18%[15.4 µM]	4%	i	-10
SMILES	gsp antag	gsp ag	RXFP1 ag	Akt phos inh	RXFP1 antagonist
COc1ccc(N(Cc2cccs2)C(=O)c2ccc(C(C)(C)C)cc2)cc1	.	.	-1%	.	-73*
Cn1c(SCC(=O)Nc2ccc3cn[nH]c3c2)nnc1-c1cnccn1	9%	12%	2%	-97%*	10
CCCSc1ncnc2c1c(-c1ccccc1)cn2-c1ccccc1OC	.	.	-3%	.	-5
COc1ccc(C(=O)CCC(=O)N2CCN(c3cccc(Cl)c3)CC2)cc1	35µM*	?	1%	i	-12
CCOC(=O)C1CCCN(c2nc3c(S(=O)(=O)c4ccc(Br)cc4)nnn3c3ccsc23)C1 (centres undefined)	.	.	24%	.	-9
CCN(CC)CCCCN1c2ccccc2Sc2ccccc21	11%	?	-1%	i	-63*
CCCCCCCCCCCCOCCOCCOCCOCCOCCOCCOCCOCCOCCO	.	.	.	.	-26
FC(F)Oc1ccc(-c2csc(=Nc3cccnc3)n2CC2CCCO2)cc1 (centres undefined)	-20%	0%	0%	i	-15
CCS(=O)(=O)c1ccc(-c2csc(-c3ccccc3Cl)n2)c(Cl)c1Cl	11%	?	0%	-128%*	4
Oc1ccccc1N=Nc1ccccc1O	35µM*	-7%	3%	i	-29
O=C1CC(c2ccc(F)cc2)Cc2nc(NCc3ccco3)ncc21 (centres undefined)	37%	?	?	-84%*	5
Cc1cc(-c2c(C)[nH]n(-c3ccccc3)c2=O)n(-c2ccccc2)n1	-3%	2%	-4%	i	-2
O=[N+]([O-])c1cccc(S(=O)(=O)NCCNS(=O)(=O)c2cccc([N+](=O)[O-])c2)c1	.	.	.	.	10
CCc1ccccc1NC(=O)CN1C(=O)c2cccnc2Oc2ccc(Cl)cc21	.	.	-2%	.	-1
COc1ccc(OC)c(CCNC(=O)c2cc3cccc4c3n2CC(C)S4)c1 (centres undefined)	.	.	5%	.	-29
CCOC(=O)c1ccc(NC(=O)c2c(NCc3cc(OC)c(OC)cc3OC)sc3c2CCCC3)cc1	.	.	0%	.	-13
CC(C)C[C@H](NC(=O)CNC(=O)[C@H](Cc1ccc(O)cc1)NC(=O)[C@H](CO)NC(=O)[C@H](Cc1c[nH]c2ccccc12)NC(=O)[C@H](Cc1cnc[nH]1)NC(=O)[C@@H]1CCC(=O)N1)C(=O)N[C@@H](CCCN=C(N)N)C(=O)N1CCC[C@H]1C(=O)NCC(N)=O (stereo in doubt)	.	.	.	.	23
COCCn1c(=O)[nH]c2cc(C(=O)NCCN3CCN(c4cccc(Cl)c4)CC3)ccc2c1=O	-25%	-50%	1%	-118%*	-1
CN(C(=O)CSc1ncnc2ccccc12)C1CCS(=O)(=O)C1 (centres undefined)	8%	13µM*	8%	i	5
Cn1c(O)c(/C=N/NC(=O)c2cc3ccccc3cc2O)c2ccccc21	35µM*	-8%[15.4 µM]	5%	i	?
CC(C)CCN1CN(S(=O)(=O)c2cccs2)c2nc3ccccc3nc21	-1%	10%	-1%	-107%*	3
Cc1ccc(-n2c3nc(=O)[nH]c(=O)c-3cc3c(C)nn(-c4ccccc4)c32)c(C)c1	50µM*	-13%[15.4 µM]	18%	i	-13
COc1ccc(-c2cc(C(F)(F)F)nc(N)n2)cc1	-7%	-54%[15.4 µM]	-1%	i	-61*
Cc1ccc(C)c(NC(=O)Cn2c(=O)n(CC(=O)NCCc3ccccc3)c(=O)c3ccccc32)c1	.	.	4%	.	.
CCCCOC(=O)CSc1n[nH]c(=O)[nH]c1=O	7%	-32%	0%	-124%*	-5
Cc1nc2sc3c(=O)[nH]nnc3c2c(C)c1Br	50µM*	?	-1%	i	-10
CC1=C(C(=O)Nc2ccccc2)C(c2cccn2C)n2ncnc2N1 (centres undefined)	.	.	2%	.	.
Cc1ccc(N2CCN(C(=O)C3CCN(c4ncnc5c4nc4n5CCCCC4)CC3)CC2)c(C)c1	.	.	-1%	.	4
CCS(=O)(=O)c1ncc(Cl)c(C(=O)Nc2ccc(S(=O)(=O)N3CCCC(C)C3)cc2)n1 (centres undefined)	?	-8%[15.4 µM]	2%	i	-119*
